In PubChem BioAssay AID651871 (Sanford-Burnham Center for Chemical Genomics, 2012):
Where “and” joins values, the source holds several entries; their conditions need not be identical. Equal values may be shown once.

Tested on: HL-1
Assay: cardiomyocyte survival under oxidative or metabolic stress – cell-based, panel, H9c2 and HL-1, ATP luminescence, set 2, SAR follow-up (AID 651871);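 also: cells exposed to stressor for 2 h before ATP readout; reference of the scale not given here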
Conditions: H9c2/HL-1 cardiomyocytes, 2-deoxyglucose stress, with 2-deoxyglucose, run 8, at 19.8 µM (top of the series)

For `COc1ccc2c(c1OC)C(=O)N1c3ccccc3C(=O)N(Cc3cccc(Cl)c3Cl)C21` (stereo unspecified), which activity (protection/inhibition) is on record?
Its activity (protection/inhibition) is 51.9% and 34.6%.
